The target in test [1] is human Thromboxane A2 Receptor (TXA2), TBXA2R (gene 6915) (UniProt P21731). Kind of test: NVS_GPCR_hTXA2: NovaScreen (NVS) G Protein-Coupled Receptor Assay for human Thromboxane A2 Receptor (TXA2) (AID 2283282).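 Further: actives reduce bound radioligand signal relative to DMSO baseline.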 A digest of the protocol: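 Human platelet membranes tested for radioligand displacement by filtration and scintillation counting 1 h post-dose. Screened in duplicate at 25 uM; activity fitted as signal loss relative to DMSO.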

In test [2] the target is human Vasopressin 1A Receptor (V1A), AVPR1A (gene 552) (UniProt P37288). The experiment in a line: NVS_GPCR_hV1A: NovaScreen (NVS) G Protein-Coupled Receptor Assay for human Vasopressin 1A Receptor (V1A) (AID 2283284). An outline of the steps: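 Single-concentration duplicate screen at 25 uM, with concentration-response follow-up (top 50 uM) for actives. The assay measured displacement of a radioligand from human platelet-derived receptor after 1.5 h, detected by filtration and scintillation counting.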

Test [3] has as its target guinea pig Bradykinin Receptor B2 (BK2), BDKRB2 (gene 100135486) (UniProt O70526). The experiment in a line: NVS_GPCR_gBK2: NovaScreen (NVS) G Protein-Coupled Receptor Assay for guinea pig Bradykinin Receptor B2 (BK2) (AID 2283292). A digest of the protocol: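 Guinea pig ileum membrane preparation incubated 1 h with radioligand and test chemical; bound counts measured after filtration. Primary duplicate screening at 25 uM, then singleton concentration series with a 50 uM top dose; DMSO as baseline.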

Test [4] deals with guinea pig Serotonin, 5-Hydroxytryptamine Receptor 4 (5HT4), HTR4 (gene 100135548) (UniProt O70528). The experiment in a line: NVS_GPCR_g5HT4: NovaScreen (NVS) G Protein-Coupled Receptor Assay for guinea pig Serotonin, 5-Hydroxytryptamine Receptor 4 (5HT4) (AID 2283294). An outline of the steps: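 Compounds first screened in duplicate at 25 uM, actives followed up in concentration series. Binding measured as displacement of specific radioligand from guinea pig striatal membranes, 1 h, filter-based scintillation read-out versus DMSO baseline.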

Inconclusive results are not listed. Calls of active or inactive are those of the source. How the source made its calls: active means hit-call score of the fitted dose curve at least 0.9, where 1 is the maximum; inconclusive means response in the unintended direction; inactive means score below 0.9.

Sequence of guinea pig Bradykinin Receptor B2 (BK2), BDKRB2 (gene 100135486) (O70526 whole entry, looked up): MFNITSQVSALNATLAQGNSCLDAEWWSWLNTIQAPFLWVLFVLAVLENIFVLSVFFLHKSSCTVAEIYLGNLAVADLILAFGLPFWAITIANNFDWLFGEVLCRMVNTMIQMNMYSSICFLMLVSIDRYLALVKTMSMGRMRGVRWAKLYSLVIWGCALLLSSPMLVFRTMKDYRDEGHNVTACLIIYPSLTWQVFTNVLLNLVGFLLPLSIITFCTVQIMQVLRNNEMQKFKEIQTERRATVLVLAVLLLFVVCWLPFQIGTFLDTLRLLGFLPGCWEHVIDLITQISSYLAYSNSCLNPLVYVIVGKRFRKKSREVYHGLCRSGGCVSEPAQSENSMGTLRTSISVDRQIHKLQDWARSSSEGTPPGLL
Sequence of human Thromboxane A2 Receptor (TXA2), TBXA2R (gene 6915) (P21731 whole entry, looked up): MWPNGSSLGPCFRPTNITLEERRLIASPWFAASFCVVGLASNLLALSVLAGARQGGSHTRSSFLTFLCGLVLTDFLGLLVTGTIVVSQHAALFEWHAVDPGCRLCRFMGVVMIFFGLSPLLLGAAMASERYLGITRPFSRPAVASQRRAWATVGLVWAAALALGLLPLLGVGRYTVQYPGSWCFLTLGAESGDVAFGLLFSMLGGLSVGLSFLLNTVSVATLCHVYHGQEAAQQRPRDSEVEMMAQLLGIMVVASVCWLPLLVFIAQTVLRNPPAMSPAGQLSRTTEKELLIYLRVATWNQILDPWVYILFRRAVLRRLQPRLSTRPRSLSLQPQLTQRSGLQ
Sequence of guinea pig Serotonin, 5-Hydroxytryptamine Receptor 4 (5HT4), HTR4 (gene 100135548) (O70528 whole entry, looked up): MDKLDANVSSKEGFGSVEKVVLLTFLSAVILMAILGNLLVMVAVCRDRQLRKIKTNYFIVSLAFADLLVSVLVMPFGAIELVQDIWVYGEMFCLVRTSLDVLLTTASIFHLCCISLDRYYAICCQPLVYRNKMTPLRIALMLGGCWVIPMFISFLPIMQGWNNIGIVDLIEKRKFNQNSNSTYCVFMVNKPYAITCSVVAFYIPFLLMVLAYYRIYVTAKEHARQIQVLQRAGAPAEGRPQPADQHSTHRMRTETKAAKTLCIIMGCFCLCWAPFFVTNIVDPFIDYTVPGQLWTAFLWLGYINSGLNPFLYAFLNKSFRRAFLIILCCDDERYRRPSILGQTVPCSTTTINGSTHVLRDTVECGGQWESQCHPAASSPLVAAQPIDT
Sequence of human Vasopressin 1A Receptor (V1A), AVPR1A (gene 552) (P37288 whole entry, looked up): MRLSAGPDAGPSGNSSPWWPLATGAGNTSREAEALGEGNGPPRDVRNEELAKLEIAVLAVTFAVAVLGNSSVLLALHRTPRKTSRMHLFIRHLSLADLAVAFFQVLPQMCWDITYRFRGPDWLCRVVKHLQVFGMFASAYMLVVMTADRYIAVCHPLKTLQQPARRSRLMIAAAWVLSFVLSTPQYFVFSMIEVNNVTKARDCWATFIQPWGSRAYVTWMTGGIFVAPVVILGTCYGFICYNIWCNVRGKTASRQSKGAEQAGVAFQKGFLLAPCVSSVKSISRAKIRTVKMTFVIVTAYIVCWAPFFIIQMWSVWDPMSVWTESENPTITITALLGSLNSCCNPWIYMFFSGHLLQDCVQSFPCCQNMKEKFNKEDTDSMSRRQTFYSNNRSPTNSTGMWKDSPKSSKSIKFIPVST

As for `CCN(CC)C(=O)C(C)Oc1cccc2ccccc12` (centres undefined), the molecule was called inactive in test [1].
As for `CN/C(=N\[N+](=O)[O-])NCc1cnc(Cl)s1`, the outcome in test [2] was inactive.
Take `COC(=O)NC(=S)Nc1ccccc1NC(=S)NC(=O)OC`: the molecule was called inactive in test [3].
For `Cn1c(-c2ccccc2)cc(-c2ccccc2)[n+]1C`, the AC50 (as a rule, the concentration at which the activity in the assay is half-maximal) in test [4] is 6.94 µM (active).
